TDP1 cell noCPT: qHTS for Inhibitors of human tyrosyl-DNA phosphodiesterase 1 (TDP1): qHTS in cells in absence of CPT | 15% of 420,000 active | Potency, µM (titrated, usually from 46.2 µM), without a hit: at the top dose activity change, negative = growth inhibition, actives largely listed as inhibitors | DT40 Tdp1-/- hTDP1 cells, no CPT, ATP luminescence, 48 h; note: potency is the fitted concentration of half-maximal effect; % is set by controls: 0 for no effect and ±100 for the full control effect; nearly all actives have a fitted effect of over 55% in size
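DT40 Tdp1-/-;hTDP1 cells, no CPT (DMSO vehicle only), 400 cells/well; compounds pin-transferred; ≥48 hr, 37 °C; CellTiter-Glo 30 min RT dark, luminescence read.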
Chronic BCR inh: chronic active BCR signaling inhibition | ABC-DLBCL IkBa-CBG/CBR reporter, luminescence ratio, 4 h | Potency, µM (titrated, usually from 46.1 µM), without a hit: top-dose activity change, negative = inhibition, most hits filed as inhibitors | 0.05% of 340,000 active | AID 493014; active = well fitted inhibition curve with a large enough effect in the signal ratio, with a control signal flat, not every such curve was filed as active; inconclusive = small, poorly fitted or top-dose-only effect, or effect the other way, or a change in a side signal; the % refers to the signal ratio;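 note: potency is the fitted concentration of half-maximal effect; plate controls were basal doxycycline-induced cells for no effect and cells given 10 µM MG132 for full effect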
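Compounds up to 46 uM were incubated four hours with TMD8 cells whose green CBG68 luciferase is fused to IkappaBalpha; red CBR luminescence normalised the signal, and concentration-effect curves were fitted to fusion, red and ratio data.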
MCF10A rerep: inducers of DNA re-replication in MCF 10A breast cells; 2.9% of 350,000 active; Potency, µM (titrated, usually from 46.1 µM), for inactives: at the highest dose activity, positive = re-replication, hits mostly activators; MCF 10A DNA re-replication, Hoechst nuclear intensity, 48 h; note: potency is the fitted concentration of half-maximal effect; % of control where 0% means no effect; nearly all actives have a fitted effect of over 50% in size
IL-1B inflam inh: inflammasome signaling inhibition, IL-1 beta readout; THP-1 LPS/ATP IL-1B secretion, AlphaLISA, 16 h; hits give low values; activity change, % at 57.5 µM; 4.7% of 360,000 active; in the data active = activity change below about -50%; inconclusive = mostly about -30% to -49%; note: % is set by controls: 0 for no effect and ±100 for the full control effect
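THP-1 cells pretreated 1 hr with compounds (up to 57.5 uM final), then stimulated with LPS (250 ng/mL final) plus ATP (1.25 mM final); secreted IL-1B measured by AlphaLISA after 16 hr, decreased signal indicating inhibition.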
SW480 rereplic: inducers of DNA re-replication in SW480 colon cancer cells | SW480 DNA re-replication, Hoechst DNA content imaging, 48 h | 1.8% of 340,000 active | Potency, µM (top dose mostly 46.1 µM), for inactives: at the top dose re-replication activation, hits mostly activators; note: potency is the fitted concentration of half-maximal effect; % of control where 0% means no effect; nearly all actives have a fitted effect of over 55% in size
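Treated cells incubate 48 hr (37 C, 5% CO2), are stained 40 min with Hoechst, and nuclear fluorescence is enumerated; a rise in nuclei with high DNA signal marks re-replication.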
TDP1 cell CPT: DT40-hTDP1 cell growth loss with CPT. 12% of 420,000 active. Potency, µM (series often up to 46.2 µM), for the others: at the top dose activity change, negative = growth inhibition, actives largely listed as inhibitors. AID 686979. chicken DT40 Tdp1-/-;hTDP1 cells + 20 nM CPT, ATP luminescence, 48 h; note: potency is the fitted concentration of half-maximal effect; % is set by controls: 0 for no effect and ±100 for the full control effect; nearly all actives have a fitted effect of over 55% in size
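Cell growth measured by CellTiter-Glo luminescence after a minimum 48 h, 37 C compound exposure with 20 nM CPT in Tdp1-knockout DT40 cells stably expressing hTDP1, seeded 400/well; qHTS titration format.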
* hit, by the source's call; i = inactive; ? = inconclusive; . = not tested or not shown. Sampled rows, rich in hits. Any-hit rate of the full collection: about 19%. Unless noted, calls come from the whole dose curve; as a rule, active = well fitted curve in the direction sought with a large enough effect; inconclusive = small, poorly fitted or top-dose-only effect, or another doubt; inactive = no such curve, though single readings can be large; an effect the other way counts as inactive or inconclusive.

SMILES	TDP1 cell noCPT	Chronic BCR inh	MCF10A rerep	IL-1B inflam inh	SW480 rereplic	TDP1 cell CPT
O=C1CCCc2c1nc(-c1ccc([N+](=O)[O-])cc1)n2O	-27%	?	23µM*	.	34%	9%
O=C(O)c1ccc(S(=O)(=O)c2ccc3c(c2)C(=O)N(c2ccccc2[N+](=O)[O-])C3=O)cc1	-11%	1%	2%	i	-3%	-2%
CCOc1ccc(S(=O)(=O)N2CCN(C(=O)c3cc([N+](=O)[O-])ccc3N3CCOCC3)CC2)cc1	-2%	1%	-2%	-1	-11%	-15%
COc1cc(N)c2ncccc2c1Br	-4%	.	-4%	?	-7%	-2%
COc1ccc(C(c2nnnn2C2CCCCC2)N2CCN(c3ccc(OC)cc3)CC2)cc1 (stereo not drawn)	16µM*	11%	2%	-9	?	23µM*
Nc1nc2c(ncn2[C@@H]2O[C@H](COP(=O)(O)OP(=O)(O)O)[C@@H](O)[C@H]2O)c(=O)[nH]1	-15%	.	.	.	.	-16%
CC(=O)c1ccc(NC(=O)C(C)N2CCN(C/C=C/c3ccccc3)CC2)cc1 (stereo not drawn)	?	-2%	-30%	-2	10%	-16%
CCN(CC(=O)NCc1cccs1)C(=O)c1cccc(Cl)c1	1%	0%	1%	-14	6%	-13%
Cn1cc(-c2ccc3c(c2)OCO3)c2ccccc21	5%	.	.	-13	.	2%
CCOC(=O)c1cccc(NC(=O)C(C)n2c(C)c3cnn(-c4ccccc4)c(=O)c3c2C)c1 (stereo not drawn)	-24%	.	.	.	.	?
Nc1ccc2c(c1)N1CCN=C1S2	-24%	0%	7%	-2	0%	-25%
CC(Sc1ccc(S(=O)(=O)N2CCOCC2)cn1)C(=O)Nc1ccc(Cl)cc1Cl (stereo not drawn)	?	4%	8%	-10	-12%	?
CN1CCN(Cc2c(O)ccc3cc(-c4ccc(Cl)cc4)c(=O)oc23)CC1	?	.	.	.	.	23µM*
COc1cccc(C(=O)Nc2ccc3nc(SCC(=O)N4CCOCC4)sc3c2)c1	13µM*	.	.	.	.	15µM*
CCc1ccccc1NC(=O)c1ccc(CN2CCC(Cc3ccccc3)CC2)cc1	?	3%	?	-80*	?	?
CCCOc1ccc(C(=O)N(CC(C)C)c2c(N)n(Cc3ccccc3)c(=O)[nH]c2=O)cc1	-13%	4%	?	-14	?	-14%
Cc1ccc(NC(=O)CSc2nnc(CNC(=O)c3ccco3)n2C)cc1	-29%	?	?	23	0%	-15%
Cc1ccc(Cl)cc1NC(=O)CN1C(=O)C(C)(C)c2cc(S(=O)(=O)N3CCCCC3)ccc21	23µM*	.	.	.	.	?
NS(=O)(=O)c1cc(C(=O)N=Nc2c(O)[nH]c3ccccc23)ccc1Cl	18µM*	?	-8%	-25	?	?
C#CCn1c(COc2ccccc2C)nc2ccccc21	?	.	.	.	.	-24%
Cc1cc([N+](=O)[O-])ccc1NCc1ccc2c(c1)OCCO2	-27%	-1%	?	-51*	-57%	-30%
COc1cc(/C=C(\NC(=O)c2ccccc2)C(=O)N2CC3CC(C2)c2cccc(=O)n2C3)cc(OC)c1OC (stereo not drawn)	3%	-12%	0%	-2	-6%	-6%
